Bioassay records (PubChem BioAssay)
Anaer choline gr: choline-fed anaerobic bacterial growth inhibition | Gram-negative bacterium anaerobic choline minimal medium, absorbance growth; hits give low values | calls only | actives 0.2% (n = 55,000) | AID 1963822; call rule not given here
Calls only. Shown is part of a subset that was picked to be rich in hits.

For Cc1noc2ncn(Cc3ccccc3)c(=O)c12 the results were Anaer choline gr inactive.
For Cc1nc(-c2cc(S(=O)(=O)N3CCC(C(=O)N4CCN(c5ccccc5)CC4)CC3)c(C)s2)no1 the results were Anaer choline gr inactive.
CCCCCCCCCCC/C=C\C/C=C\CCCC(=O)O was read as Anaer choline gr active.
`Cc1cccc(C)c1OCc1nc2c3c4c(sc3ncn2n1)CCCC4` gave Anaer choline gr inactive.
`COc1ccccc1N1CCN(c2ccc(C(=O)N3CCc4ccccc43)nn2)CC1` gave Anaer choline gr inactive.
`CCC(=O)Nc1nc2cc(NC(=O)NCCc3ccccc3)ccc2s1` gave Anaer choline gr inactive.
For CCCCC/C=C\CC1OC1C/C=C\C/C=C\CCCC(=O)O (stereo unspecified) the results were Anaer choline gr inactive.
Screening CCCc1cc(C2CCCN2Cc2ccc(C)s2)no1 (stereo unspecified) returned Anaer choline gr inactive.
For CC(Sc1nnc(-c2ccncc2)o1)C(=O)Nc1ccc2c(c1)OCCO2 (stereo unspecified) the results were Anaer choline gr inactive.
`CCOc1ccc(NC(=O)c2oc3ccc(C)cc3c2C)c2cccnc12` gave Anaer choline gr inactive.
Cc1cc(C(=O)N2CCCC2c2cc(C)no2)on1 (stereo unspecified) was read as Anaer choline gr inactive.
COc1ccc(CNc2ccc(C(=O)N3CCc4ccccc43)nn2)cc1 was read as Anaer choline gr active.
`COc1ccc(N2C(=O)c3cc(C)nn3CC2(C)C(=O)NCc2ccccc2)c(OC)c1` (stereo unspecified) gave Anaer choline gr inactive.
`CN1CCN(c2ccc(NC(=O)c3ccccc3Cl)c(C(=O)O)c2)CC1` gave Anaer choline gr inactive.
For Cc1cc(=O)[nH]c(-n2nc(C)cc2NC(=O)c2ccc(OC(C)C)cc2)n1 the results were Anaer choline gr inactive.
Screening Cc1ccccc1N1CCn2c1nc1c2c(=O)n(CC(=O)O)c(=O)n1C returned Anaer choline gr inactive.
Screening Cc1[nH]c(C)c(S(=O)(=O)N2CCC(C(=O)N3CCN(C4CCCCC4)CC3)CC2)c1C(=O)N1CCCC1 returned Anaer choline gr active.
`CCCCN(C)c1ccc(NC(=O)c2ccccc2Cl)c(C(=O)O)c1` gave Anaer choline gr active.
For COc1ccc2[nH]cc(CCNC(=O)C(C)C3CCN(S(=O)(=O)c4c(C)noc4C)CC3)c2c1 (stereo unspecified) the results were Anaer choline gr inactive.
O=C(CSc1nnc(-c2ccncc2)o1)Nc1ccc2c(c1)OCO2 was read as Anaer choline gr active.
Screening CCCNC(=O)CCn1c(N2CCCC2)nc2ccsc2c1=O returned Anaer choline gr inactive.
Screening CC(C)N1CCc2c(sc(NC(=O)C3CC3)c2-c2nc3ccccc3s2)C1 returned Anaer choline gr active.
For CC(C)c1noc(-c2cccc(OCC(=O)Nc3nccs3)c2)n1 the results were Anaer choline gr inactive.
For Cc1[nH]c(C)c(S(=O)(=O)N2CCC(C(=O)N3CCc4ccccc43)CC2)c1C(=O)N1CCCC1 the results were Anaer choline gr active.
For Cc1[nH]c(C)c(S(=O)(=O)N2CCc3ccccc3C2)c1C(=O)N1CCCC1 the results were Anaer choline gr inactive.
`O=C(NCc1ccnc(N2CCSCC2)c1)Nc1cc(F)ccc1F` gave Anaer choline gr inactive.
CN(C)c1ccc(NC(=O)c2ccc(Br)cc2)c(C(=O)O)c1 was read as Anaer choline gr inactive.
`CN1CCN(C(=O)c2cc(-c3cccnc3)n(-c3ccc(F)cc3)n2)CC1` gave Anaer choline gr inactive.
Screening CC(C)c1ccc(-c2noc(SCC(=O)NCC3CCCO3)n2)cc1 (stereo unspecified) returned Anaer choline gr active.
Screening CCOc1ccc(S(=O)(=O)c2cn(CC(=O)Nc3cccc(C)c3)c3ccc(F)cc3c2=O)cc1 returned Anaer choline gr inactive.
`Cc1nc2cccnc2n1-c1ccc(CC(=O)NCCC2=CCCCC2)cc1` gave Anaer choline gr inactive.
`COc1cccc(C2Nc3ccccc3-n3cc4c(=O)n(C)c(=O)n(C)c4c32)c1OC` (stereo unspecified) gave Anaer choline gr inactive.
Screening Cc1[nH]c(C)c(S(=O)(=O)N2CCC(C(=O)N3CCN(C4CCCCC4)CC3)CC2)c1C(=O)N1CCCCC1 returned Anaer choline gr inactive.
COc1ccc(C2Nc3ccccc3-n3cc4c(=O)n(C)c(=O)n(C)c4c32)c(OC)c1 (stereo unspecified) was read as Anaer choline gr active.
Screening COc1ccc(NCc2cccn2-c2nnc(N3CCN(c4ccccc4)CC3)s2)cc1OC returned Anaer choline gr inactive.
`CCC(=O)N1CCCC1C(=O)N1CCCN(C)CC1` (stereo unspecified) gave Anaer choline gr active.
For COC(=O)c1c(NC(=O)N2CCCC2c2ccc(F)cc2)sc2c1CCCC2 (stereo unspecified) the results were Anaer choline gr inactive.
`Cc1noc2ncnc(NC(C)C)c12` gave Anaer choline gr inactive.
For CCC(=O)N1CCCN(S(=O)(=O)CC)CC1 the results were Anaer choline gr inactive.
`COc1ccc(-c2ccnc3cc(C(=O)Nc4ccc5c(c4)OCO5)nn23)cc1OC` gave Anaer choline gr inactive.
CC1CCN(c2ccc(NC(=O)c3ccccc3Cl)c(C(=O)O)c2)CC1 was read as Anaer choline gr active.
For CCN(CC)CCCNC(=O)CCCN1C(=O)c2cccnc2Oc2ccc(Cl)cc21 the results were Anaer choline gr inactive.
For CC/C=C\C/C=C\C/C=C\C/C=C\C/C=C\CCCCCC(=O)O the results were Anaer choline gr inactive.
Screening Cc1nn(CCCC(=O)NCc2ccc(Cl)cc2)c(=O)c2c(-n3cccc3)n(-c3ccccc3)nc12 returned Anaer choline gr inactive.
Screening CCC(C)NC(=O)c1cc(C)nc2c1c(=O)n(C)c(=O)n2C (stereo unspecified) returned Anaer choline gr inactive.
For CCCCN(C)c1ccc(NS(=O)(=O)c2ccc(Br)cc2)c(C(=O)O)c1 the results were Anaer choline gr inactive.
Cc1ccc(NC(=O)C2CC(=O)N(c3cccc(-c4noc(C)n4)c3)C2)c(Br)c1 (stereo unspecified) was read as Anaer choline gr inactive.
For CC(C)C(=O)N1CCC(N2CCN(Cc3ccc(F)cc3)C(=O)C2=O)CC1 the results were Anaer choline gr inactive.
`O=C1Nc2ccccc2C1Cc1ccc(Cl)cc1` (stereo unspecified) gave Anaer choline gr active.
Cc1cccc(NC(=O)CC2CCN(C(=O)c3nnc(C(=O)Nc4ccc(F)cc4)s3)CC2)c1C was read as Anaer choline gr inactive.
For Cc1ccc(NC(=O)c2nnc(CNC(=O)Nc3cccc(C)c3)s2)cc1 the results were Anaer choline gr inactive.
Screening Cc1ccc(NC(=O)CSc2nc(-c3ccc(C(C)C)cc3)no2)cc1 returned Anaer choline gr inactive.
CCCC(=O)N1CCC2(CC1)Nc1cc(F)ccc1-n1cccc12 was read as Anaer choline gr inactive.
Screening O=c1c2ccccc2[nH]c(=S)n1CCN1CCOCC1 returned Anaer choline gr inactive.
Screening CC(=O)NNC(=O)N1Cc2ccccc2Oc2ccc(Cl)cc21 returned Anaer choline gr inactive.
For CCOc1cccc(C2Nc3ccccc3-n3cc4c(=O)n(C)c(=O)n(C)c4c32)c1O (stereo unspecified) the results were Anaer choline gr inactive.
`O=C(NCc1cccnc1)c1cc2c(Cl)ccc3c2n1CCO3` gave Anaer choline gr inactive.
